The results in this text go back to PubChem BioAssay (EPA / NIEHS).

Each structure is given as a SMILES string. Calls of active or inactive are those of the source. How the source made its calls: active means hit-call score of the fitted dose curve at least 0.9, where 1 is the maximum; inactive means score below 0.9.

A short description of the experiment: ATG_M_61_CIS: Attagene CIS-FACTORIAL HepG2 Assay for M61 Transcription Factor (Internal Marker) (AID 2282937). The settings on record: HepG2 Attagene CIS-FACTORIAL M61 internal marker reporter; actives raise or lower the signal. Here is the method: ATG_CIS is a cell-based, multiplexed-readout assay that uses HepG2, a human liver cell line, with measurements taken at 24 hours after chemical dosing in a 24-well plate.ATG_M_61_CIS is one of 52 assay component(s) measured or calculated from the ATG_CIS assay. It is designed to make measurements of mRNA induction, a form of inducible reporter, as detected with fluorescence intensity signals by Reverse transcription polymerase chain reaction (RT-PCR) and Capillary electrophoresis technology.Data from the assay component ATG_M_61_CIS was analyzed into 1 assay endpoint. This assay endpoint, ATG_M_61_CIS, was analyzed with bidirectional fitting relative to DMSO as the negative control and baseline of activity. Using a type of inducible reporter, measures of mRNA for gain or loss-of-signal activity can be used to understand the background control at the transcription factor-level as they relate to the gene . Furthermore, this assay endpoint can be referred to as a secondary readout, because this assay has produced multiple assay endpoints where this one serves a background control function. To generalize the intended target to other relatable targets, this assay endpoint is annotated to the background measurement intended target family, where the subfamily is internal marker.
Human liver HepG2 cells are transiently transfected with multiple reporter transcription units (MRTUs) in 6-well plates using FuGene 6 reagent (Roche; 3 ml FuGene/1 mg DNA). The MRTU constructs are regulated by a cis-regulating element (promoter). […] A major difference between the CIS and TRANS system is that in CIS activities of endogenous TFs are measured, whereas the TRANS assay evaluates changes in activities of exogenous, chimeric NR-Gal4 proteins. […] At the end of 24 hour incubation, total RNA was isolated using TriZol reagent (Invitrogen). The isolated RNA is then reverse-transcribed using oligo(dT) primer and Mo-MLV reverse transcriptase (Invitrogen) with DNAse I (Ambion) treatment for 30 min. The one-tenth of the produced cDNA was amplified by PCR using Taq DNA polymerase (Invitrogen) and two reporter sequence-specific primers. The PCR products were fluorescently labeled by primer extension with 6-arboxyfluorescein (6-FAM) 5'-labeled reporter sequence-specific primer (2 min at 95 C, 20 s at 68 C and 10 min at 72 C) and these products were digested with 5U of HpaI (New England Biolabs) for 2h at 37 C. The fragments were purified using Qiaquick PCR columns (Qiagen), analyzed on an ABI 3130xL genetic analyzer (Applied Biosystems) with peak positions identified by using a set of X-rhodamine (ROX)-labeled MapMarker1000 molecular weight standards (BioVentures). The raw capillary electrophoresis data was processed using Attagraph software (Attagene).
Regarding `ClC(Cl)c1ccccc1`, the compound was classed as inactive.

Turning to `CCOP(=S)(Oc1ccc([N+](=O)[O-])cc1)c1ccccc1` (stereo not given), the compound was classed as inactive. Take `CCCCN(CC)C(=O)SCCC`: the result was inactive. Regarding `O=S(=O)(F)C(F)(F)C(F)(F)C(F)(F)C(F)(F)C(F)(F)C(F)(F)C(F)(F)C(F)(F)F`, the result was inactive. On to `c1cc2c3c(cccc3c1)CC2`, for which the result was inactive. On to `CC(C)(C)N(NC(=O)c1ccc(Cl)cc1)C(=O)c1ccccc1`, for which the outcome was inactive. For `c1ccc2c(c1)sc1ccccc12`, the outcome was inactive. In the case of `CNC(=O)Oc1ccc(N(C)C)c(C)c1`, the outcome was inactive. As for `CCCCOCCOP(=O)(OCCOCCCC)OCCOCCCC`, the compound was called inactive. `OCC(F)(F)OC(F)(F)C(F)(F)OC(F)(F)CO`: the call was inactive.

Take `CN(C)C(=O)Cl`: the call was inactive. In the case of `Cc1ccc(N)cc1N`, the compound was classed as inactive. For `OCC(F)(F)OC(F)(F)C(F)(F)OC(F)(F)C(F)(F)OC(F)(F)CO` the value was “inactive”; for `CCCCc1ccc(O)cc1`, “inactive”; for `N#Cc1cc([N+](=O)[O-])ccc1N`, “inactive”. With `O=S1(=O)OCC2C(CO1)C1(Cl)C(Cl)=C(Cl)C2(Cl)C1(Cl)Cl` (stereo not given), the compound was called inactive. On to `C/C(=N\NC(=O)Nc1cc(F)cc(F)c1)c1ncccc1C(=O)O`, for which the outcome was inactive. Under `N#Cc1c(-c2ccc(Cl)cc2)[nH]c(C(F)(F)F)c1Br` stands “inactive”; under `CCOP(=S)(OCC)SCn1nnc2ccccc2c1=O`, “inactive”; under `OCC(F)(F)OC(F)(F)C(F)(F)OC(F)(F)C(F)(F)OC(F)(F)F`, “inactive”. As for `CCCCCCCc1ccc(O)cc1`, the call was inactive.

With `C=CC(=O)OCC(F)(F)C(F)F`, the compound was classed as inactive. Turning to `CO/N=C(/C(=O)OC)c1ccccc1COc1ccccc1C`, the compound was classed as inactive. Regarding `O=c1ssc(Cl)c1Cl`, the compound was classed as inactive. For the compound `CCOS(=O)(=O)OCC`, the compound was called inactive. As for `O=C(O)C(F)(OC(F)(F)C(F)(F)C(F)(F)F)C(F)(F)F` (stereo not given), the result was inactive. In the case of `FC(F)(F)C(F)(C(F)(F)F)C(F)(F)C(F)(F)CC1CO1` (stereo not given), the call was inactive.

With `CC(C)(C)c1ccc(O)cc1`, the outcome was inactive. Take `CC1(C)CN=C(NN=C(/C=C/c2ccc(C(F)(F)F)cc2)/C=C/c2ccc(C(F)(F)F)cc2)NC1`: the outcome was inactive.

As for `O=C(O)C(F)(F)OC(F)(F)C(F)(F)OC(F)(F)C(=O)O`, the outcome was inactive.

`C=C(C)C(=O)OCC1CO1` (stereo not given): the compound was called inactive.

In the case of `O=C(CBr)OCc1ccccc1`, the result was inactive. `CCOC(=O)c1ccccc1C(=O)OCC`: the call was inactive.

`O=[N+]([O-])c1ccc(Cl)c(Cl)c1`: the compound was classed as inactive. On to `CC(O)C(F)(F)C(F)(F)F` (stereo not given), for which the call was inactive. Regarding `O=C(O)C=CC(F)(C(F)(F)F)C(F)(F)F`, the compound was called inactive.

For the compound `Cc1ccc([N+](=O)[O-])cc1C`, the compound was classed as inactive. Turning to `CC(O)C#N` (stereo not given), the compound was called inactive. Turning to `CCOP(=S)(NC(C)C)Oc1ccccc1C(=O)OC(C)C` (stereo not given), the result was inactive. `O=P1(N(CCCl)CCCl)NCCCO1` (stereo not given): the compound was called inactive.
